Screening data from PubChem.
Dicer inh: blocks human Dicer maturation of pre-miR-21; 6% of 47,000 active; z-score at 25 µM; cat-ELCCA pre-miR-21 Dicer processing, chemiluminescence; hits give high values; Q9UPY3; in the data active = z-score above about 3, passing the limit was not always enough;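 also: plate controls were vehicle for no effect and no enzyme for full effect; higher signal means more uncleaved substrate so more Dicer inhibition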
Target sequence (Q9UPY3 whole entry, looked up): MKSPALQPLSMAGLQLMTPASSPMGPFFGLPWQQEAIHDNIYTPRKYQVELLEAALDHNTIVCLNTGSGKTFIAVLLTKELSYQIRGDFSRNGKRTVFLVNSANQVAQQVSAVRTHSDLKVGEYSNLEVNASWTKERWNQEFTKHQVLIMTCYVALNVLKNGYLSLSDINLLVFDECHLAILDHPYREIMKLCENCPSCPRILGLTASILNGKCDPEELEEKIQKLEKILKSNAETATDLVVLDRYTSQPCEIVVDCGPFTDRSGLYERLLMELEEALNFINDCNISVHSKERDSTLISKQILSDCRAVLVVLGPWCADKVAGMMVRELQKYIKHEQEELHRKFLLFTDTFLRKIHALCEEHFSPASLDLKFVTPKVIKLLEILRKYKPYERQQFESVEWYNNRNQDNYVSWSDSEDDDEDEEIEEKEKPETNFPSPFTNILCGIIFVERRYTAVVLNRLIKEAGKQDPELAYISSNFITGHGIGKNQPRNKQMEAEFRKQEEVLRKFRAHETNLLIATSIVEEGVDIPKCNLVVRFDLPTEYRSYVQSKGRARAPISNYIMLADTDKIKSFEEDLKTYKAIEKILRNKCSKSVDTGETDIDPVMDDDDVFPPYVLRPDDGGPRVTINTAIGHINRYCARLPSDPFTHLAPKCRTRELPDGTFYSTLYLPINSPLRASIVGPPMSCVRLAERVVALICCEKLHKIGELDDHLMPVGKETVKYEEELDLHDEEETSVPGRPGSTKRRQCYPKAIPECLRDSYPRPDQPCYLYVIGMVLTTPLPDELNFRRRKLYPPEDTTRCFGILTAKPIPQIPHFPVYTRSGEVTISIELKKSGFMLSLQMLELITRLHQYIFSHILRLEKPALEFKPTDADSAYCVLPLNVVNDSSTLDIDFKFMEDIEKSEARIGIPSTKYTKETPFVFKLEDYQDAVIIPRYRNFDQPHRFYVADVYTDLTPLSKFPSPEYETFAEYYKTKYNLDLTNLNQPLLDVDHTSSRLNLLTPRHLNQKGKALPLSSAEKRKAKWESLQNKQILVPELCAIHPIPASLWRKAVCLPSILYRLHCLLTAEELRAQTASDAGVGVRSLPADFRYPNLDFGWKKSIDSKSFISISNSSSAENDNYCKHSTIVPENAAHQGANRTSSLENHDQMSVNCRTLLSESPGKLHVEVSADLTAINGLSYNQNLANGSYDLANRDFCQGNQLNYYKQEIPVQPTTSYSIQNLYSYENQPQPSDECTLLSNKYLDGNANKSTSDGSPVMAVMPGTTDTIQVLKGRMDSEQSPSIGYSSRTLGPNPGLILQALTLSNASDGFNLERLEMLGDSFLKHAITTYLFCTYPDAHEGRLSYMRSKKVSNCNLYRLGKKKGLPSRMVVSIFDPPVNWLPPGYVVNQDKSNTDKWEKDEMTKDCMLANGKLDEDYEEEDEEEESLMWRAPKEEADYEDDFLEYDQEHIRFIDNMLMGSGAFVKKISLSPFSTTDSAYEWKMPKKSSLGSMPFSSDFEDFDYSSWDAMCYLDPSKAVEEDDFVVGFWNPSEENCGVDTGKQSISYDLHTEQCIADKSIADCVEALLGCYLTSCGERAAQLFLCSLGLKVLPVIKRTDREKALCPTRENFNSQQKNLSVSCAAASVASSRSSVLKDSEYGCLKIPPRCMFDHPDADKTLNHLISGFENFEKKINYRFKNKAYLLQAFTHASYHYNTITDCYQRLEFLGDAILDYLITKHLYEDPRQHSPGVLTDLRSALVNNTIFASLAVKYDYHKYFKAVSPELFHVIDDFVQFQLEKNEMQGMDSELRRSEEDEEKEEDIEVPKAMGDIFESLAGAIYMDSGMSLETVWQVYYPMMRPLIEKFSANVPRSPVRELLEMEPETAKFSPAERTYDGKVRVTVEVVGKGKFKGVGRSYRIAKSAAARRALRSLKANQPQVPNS
Starred values were filed as active, the others as inactive. The entries come from a sample that favours hits as a whole.

SMILES | Dicer inh
COC(=O)c1sc(C(C)(C)C)cc1NS(=O)(=O)c1ccc(OC)cc1 | -0.67
O=C(CSc1ncn[nH]1)c1ccc(O)cc1O | -0.31
COc1ccc(C2C3=C(Nc4nc(N)[nH]c(=O)c42)c2ccccc2C3=O)cc1 (stereo not given) | -2.41
Cn1c(=O)c2c(nc(-n3ccnc3)n2Cc2ccc(F)cc2)n(C)c1=O | 1.42
Cc1cc(C)nc(NS(=O)(=O)c2ccc(Nc3nc(-c4c(C)nc5ncccn45)cs3)cc2)n1 | 2.19
Cc1ccc(NC(=O)CCC(=O)O)cc1 | -0.07
c1cc2c3c(cccc3c1)-c1nc3ccccc3nc1-2 | -0.43
COc1ccc(CNc2nc(-c3cccs3)c(C#N)c(=O)n2C)cc1 | -0.9
Cc1ccc(S(=O)(=O)N2CCOCC2)cc1C | 0.17
Cc1cc(C)c(C)c(Oc2coc3cc(OCC(=O)OCC(C)C)ccc3c2=O)c1 | -0.92
CCCCN1C2=NC(=O)CN2c2ccccc21 | 2.89
O=C(O)CCCC(=O)N1CCc2c([nH]c3ccccc23)C1C(F)(F)F (stereo not given) | -0.64
C=C1C[C@]23C[C@@]1(O)CC[C@H]2[C@@]12C=C[C@H](O)C(C)(C(=O)O1)[C@H]2[C@@H]3C(=O)O | 1.08
Cc1c(C(=O)Nc2ccccc2)sc(N)c1C(N)=O | -2.71
COc1ccc(C(=O)NNS(=O)(=O)c2ccc(-c3ccccn3)s2)cc1OC1CCCC1 | -1.46
COc1ccc(OCCSc2nc3ccccc3n2CC(=O)O)cc1 | 0.55
CCNC(=O)C(=O)NCC1CCCO1 (stereo not given) | 1.96
CCOC(=O)c1c(NC(=O)c2cc3ccccc3c(=O)o2)sc2c1CCC(CC)C2 (stereo not given) | 0.08
CC(=O)c1cc2cc(Cl)cc(Cl)c2o1 | 1.03
CCc1n(CC)c2ccccc2[n+]1CC(O)COc1ccc(OC)cc1 (stereo not given) | 0.26
NC(=O)Cn1c(CSc2nc3ccccc3n2Cc2ccccc2)nc2ccccc21 | 4.17*
CC1=CCC2C(=O)N(c3ccccc3O)C(=O)C2C1 (stereo not given) | -0.99
CCOc1ccc(C)cc1S(=O)(=O)Nc1ccc(Cl)cn1 | 4.56*
NC(=O)CSc1n[nH]c(CN2c3ccccc3Sc3ccccc32)n1 | 0.26
CC(C)(C)NC(=S)N/N=C/c1ccccc1O | 5.74
SMILES | Dicer inh
CCOC(=O)C(NC(=O)c1cccc(Cl)c1)(Nc1ccccc1C(F)(F)F)C(F)(F)F (stereo not given) | -0.36
O=C1CCCc2c1cc(C(=O)NC1CCSC1=O)c(=O)n2-c1ccccc1 (stereo not given) | 1.18
CC1CN(c2nc3ccccc3nc2SCC(=O)N2CCOCC2)CC(C)O1 (stereo not given) | 1.08
O=S(=O)(Nc1ccc(F)c(F)c1)c1ccc2c(c1)OCCO2 | -0.32
O=C1c2c(O)cccc2Cc2cccc(O)c21 | 0.28
CCc1nc(N)nc2c1C(=O)CC(C)(C)C2 | -2.78
CCCn1c(=O)c(/C(N)=N/OC(=O)Nc2ccc(Cl)cc2)nn(-c2ccccc2)c1=O | -0.1
C=CCNC(=S)Nc1sc2c(c1C(=O)OCC)CCN(C(=O)OCC)C2 | -3.49
Cc1ccc(C)c(NCc2ccc3c(c2)OCO3)c1 | 5.43*
N#Cc1c(-c2ccc(F)cc2)c2c([nH]c1=O)-c1ccccc1SC2 | 3.46*
O=C1CC(/C=C/c2ccccc2)(Nc2ccc(S(=O)(=O)N3CCOCC3)cc2)C(=O)N1C1CCCCC1 (stereo not given) | -1.32
Cn1c(-c2ccc(F)cc2)cnc1NCc1ccccc1F | 1.58
Cc1ccccc1-c1nc2ccccc2[nH]1 | 4.47
CC(Cc1c[nH]c2ccccc12)C(=O)O (stereo not given) | 4.99*
Cc1ccc(-c2nc3cc(Cl)ccc3o2)cc1NC(=O)c1ccc([N+](=O)[O-])o1 | 0.65
Cc1ccc(C(=O)CC2(O)C(=O)N(Cc3ccccc3)c3ccc(Br)cc32)s1 (stereo not given) | 3.57*
CCOC(=O)c1nc(Nc2cccc(O)c2)c2ccccc2n1 | 0.52
Clc1nc(NCCN2CCOCC2)nc(Nc2ccc3c(c2)OCO3)n1 | 0.72
COc1ccc(OCCn2cc(C(=O)C(C)(C)C)c3ccccc32)cc1 | 0.39
CCOC(=O)c1c(N/N=C/c2ccc(C(F)(F)F)cc2)n[nH]c1C | -0.07
Nc1nc2nc(-c3ccc(OCc4ccccc4)cc3)cc(C(F)(F)F)n2n1 | 0.12
COc1cccc(C(=O)Nc2ccc(Cl)cc2OC(F)(F)F)c1 | -0.74
CSc1nnc(SCC(=O)c2ccc3c(c2)OCCO3)s1 | 1.87
CC1=CC(C)(C)N2C(=O)C(=O)c3cc(OC(=O)c4ccccc4Br)cc1c32 | 1.67
Cc1ccc(S(=O)(=O)N2CCN(Cc3cc(C(C)C)ccc3O)CC2)cc1 | 0.25
SMILES | Dicer inh
COc1cccc(C2=NN(S(C)(=O)=O)C(c3cn(-c4ccccc4)nc3-c3ccc(C)cc3)C2)c1 (stereo not given) | -1.01
Cc1cc(C)c2c(c1)-c1cc(C)nn1C(c1cccc(O)c1O)N2 (stereo not given) | 29.9*
N#Cc1ccc(/C=C2\NC(=S)NC2=O)cc1 | 1.1
CC1(C)OC(=O)C(=NNc2cc(C(F)(F)F)cc(C(F)(F)F)c2)C(=O)O1 | 5.13*
N#CC(=C1SCCS1)S(=O)(=O)c1ccc(Cl)cc1 | -0.22
COc1cc2c(cc1OC)CN(S(=O)(=O)c1ccc3c(c1)CCC(C)(C)O3)CC2 | -0.69
Cc1c(C(=O)/C=C/N(C)C)sc(=S)n1CCc1ccc(Cl)cc1 | 3.19*
Cc1ccc2c(c1)c(C)c(C)n2CC(O)CN1CCCCC1C (stereo not given) | 3.64*
O=C(O)CCc1c[nH]c2ccccc12 | -2.24
Fc1cc(Cl)ccc1CSc1nc2ncccc2[nH]1 | -0.21
O=C(O)CNc1n[nH]c(=O)[nH]c1=O | -0.93
Nc1ccc(N(c2ccccc2)c2ccc(N)cc2)cc1 | -0.2
COc1ccccc1Nc1cccccc1=O | 2.68
C/C(=N\NC(=O)c1ccc(Cl)cc1)c1ccccc1O | 33.2*
O=C1C(c2cccc([N+](=O)[O-])c2)=C(O)c2ccccc21 | -0.42
N=C(N)SCc1cccc(Cl)c1 | 1.32
N#Cc1c(-c2ccc(Cl)c(Cl)c2)cc(-c2ccc(Cl)cc2)[nH]c1=O | 2.13
COCCOC(=O)c1c(C)oc2cc(Br)c(OCc3cccc(OC)c3)cc12 | 0.02
C=CCn1c2ccccc2c2nnc(SCC(=O)Nc3ncc([N+](=O)[O-])s3)nc21 | 0.77
O=c1[nH]c2sc(-c3ccccc3)cc2c(=O)n1-c1ccc(Cl)cc1 | 1.58
COc1cc(C2NC(=O)c3c(sc4c3CCCC4)N2)cc(Br)c1OC (stereo not given) | 4.14*
Cc1cc(C)nc(SCC(=O)c2ccc(F)cc2F)n1 | 3.67*
Cc1cc(C(F)F)n2nc(C(=O)Nc3cnn(Cc4ccc(F)cc4)c3)nc2n1 | 1.11
CC(c1ccccc1)n1c(SCC(=O)N2CCOCC2)n[nH]c1=O (stereo not given) | 13*
CC(C)Sc1c(Cl)cccc1NC(=O)Nc1cccc(C(F)(F)F)c1 | -0.85
COc1ccccc1NC(=S)NNC(=O)NNC(=S)Nc1ccccc1OC | 4.43*
Cc1ccc2nc(Cc3nc4ccc(C)cc4[nH]3)[nH]c2c1 | -1.74
Cn1cccc1CNCc1cccnc1 | 1.58
CC(C)Cn1c(=O)oc2ccccc21 | -0.3
